Assay results from PubChem BioAssay AID1159580 (chemical genetic matrix, 2015).
“And” between values parts separate entries of the source, which are not always exact repeats. Equal entries are not always repeated. In all, about 5,500 compounds went through this assay and about 2,000 (36%) were called active. Roughly 18% stayed inconclusive and do not appear here. No stated cut-off is given here; in the data, active means normalized growth mostly below about 0.91 (no sharp cut-off); inconclusive means no clear call, values can overlap the other calls; inactive means mostly above about 0.92. This is one part of the list.

Assay: chemical genetic growth profiling, strain panel (AID 1159580);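 further: tested at 20 µM; growth read once vehicle control cultures reached saturation at 30 °C; 1 = growth at the plate median or of vehicle wells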
Conditions: growth OD
[1] = S. cerevisiae deletion strains, locus YAL013W, strain DEP1, stronger effect = lower value
[2] = S. cerevisiae deletion strains, locus YBR229C, strain ROT2, stronger effect = lower value
[3] = S. cerevisiae deletion strains, locus YDL101C, strain DUN1, stronger effect = lower value
[4] = S. cerevisiae deletion strains, locus YDL134C, strain PPH21, stronger effect = lower value
[5] = S. cerevisiae deletion strains, locus YDR150W, strain NUM1, stronger effect = lower value
[6] = S. cerevisiae deletion strains, locus YEL061C, strain CIN8, stronger effect = lower value
[7] = S. cerevisiae deletion strains, locus YGR078C, strain PAC10, stronger effect = lower value
[8] = S. cerevisiae deletion strains, locus YHR030C, strain SLT2, stronger effect = lower value
[9] = S. cerevisiae deletion strains, locus YHR087W, strain rtc3, stronger effect = lower value
[10] = S. cerevisiae deletion strains, locus YJL187C, strain SWE1, stronger effect = lower value
[11] = S. cerevisiae deletion strains, locus YJR043C, strain POL32, stronger effect = lower value
[12] = S. cerevisiae deletion strains, locus YJR075W, strain HOC1, stronger effect = lower value
[13] = S. cerevisiae deletion strains, locus YLR039C, strain RIC1, stronger effect = lower value
[14] = S. cerevisiae deletion strains, locus YLR058C, strain SHM2 (second series), stronger effect = lower value
[15] = S. cerevisiae deletion strains, locus YLR085C, strain ARP6, stronger effect = lower value
[16] = S. cerevisiae deletion strains, locus YLR262C, strain YPT6, stronger effect = lower value
[17] = S. cerevisiae deletion strains, locus YML094W, strain GIM5, stronger effect = lower value
[18] = S. cerevisiae deletion strains, locus YMR219W, strain ESC1, stronger effect = lower value
[19] = S. cerevisiae deletion strains, locus YMR263W, strain SAP30, stronger effect = lower value
[20] = S. cerevisiae deletion strains, locus YNL153C, strain GIM3, stronger effect = lower value
[21] = S. cerevisiae deletion strains, locus YNL298W, strain CLA4 (second series), stronger effect = lower value
[22] = S. cerevisiae deletion strains, locus YNL322C, strain KRE1, stronger effect = lower value
[23] = S. cerevisiae deletion strains, locus YNR030W, strain Alg12, stronger effect = lower value
[24] = S. cerevisiae deletion strains, locus YPL055C, strain LGE1, stronger effect = lower value
[25] = S. cerevisiae deletion strains, locus YPL241C, strain CIN2, stronger effect = lower value
[26] = S. cerevisiae deletion strains, locus YPR135W, strain CTF4, stronger effect = lower value
[27] = S. cerevisiae strains, strain wild type, stronger effect = lower value
[28] = S. cerevisiae deletion strains, locus YGR229C, strain SMI1, stronger effect = lower value
[29] = S. cerevisiae deletion strains, locus YMR307W, strain GAS1, stronger effect = lower value

Measured: normalized growth

CCN(C(=S)Nc1ccc(OC)cc1)c1ccccc1
inactive: [1] 1 | [2] 1.02 | [3] 1.01 | [4] 1.01 | [5] 0.917 | [6] 1 | [7] 0.989 | [8] 1.12 | [9] 1.01 | [10] 1.01 | [11] 1.01 | [12] 1 | S. cerevisiae deletion strains, locus YKL190W, strain CNB1, stronger effect = lower value 1.02 | [13] 0.921 | [14] 1.03 | [15] 0.976 | [16] 0.985 | [17] 1 | [18] 1.02 | [19] 1.01 | [20] 0.988 | [21] 0.99 | [22] 1.02 | [23] 0.992 | [24] 0.89 | [25] 0.999 | [26] 0.884

COc1cccc(NC(=S)NCc2ccco2)c1
inactive: [1] 0.979 | [2] 0.99 | [3] 1.03 | [5] 1.04 | [6] 0.979 | [7] 1.01 | [8] 0.88 | [9] 0.977 | [10] 0.984 | [11] 1.01 | [12] 1 | [13] 0.976 | [14] 0.984 | [15] 0.884 | [16] 0.97 | [17] 0.963 | [18] 0.992 | [19] 1.04 | [20] 1 | [21] 1.01 | [22] 0.994 | [23] 0.986 | [24] 0.976 | [25] 0.97 | [26] 0.956 | [27] 0.996

S=C(NCc1ccco1)Nc1ccc(Oc2ccc(Cl)cc2)cc1
active: [2] 0.868 | [6] 0.723 | [7] 0.915 | [10] 0.923 | [13] 0.41 | [15] 0.355 | [16] 0.463 | [17] 0.703 | [19] 0.85 | [29] 0.364 | S. cerevisiae deletion strains, locus YNL128W, strain TEP1, stronger effect = lower value 0.887 | [21] 0.652 | [23] 0.544 | [24] 0.641 | [25] 0.361 | S. cerevisiae deletion strains, locus YPL256C, strain CLN2, stronger effect = lower value 1.27 [resistant] | [26] 0.505 | [27] 0.883
0.247 (active) and 1.07 (inactive): [8]
inactive: [1] 0.937 | [3] 0.933 | [5] 0.863 | S. cerevisiae deletion strains, locus YGR052W, strain FMP48, stronger effect = lower value 1.04 | [28] 0.987 | S. cerevisiae deletion strains, locus YHR079C, strain IRE1, stronger effect = lower value 1.07 | S. cerevisiae deletion strains, locus YHR082C, strain KSP1, stronger effect = lower value 1.14 | [9] 0.919 | S. cerevisiae deletion strains, locus YJL095W, strain BCK1, stronger effect = lower value 0.948 | [11] 0.926 | S. cerevisiae deletion strains, locus YJR066W, strain TOR1, stronger effect = lower value 1.13 | [12] 0.95 | S. cerevisiae deletion strains, locus YKL171W, strain NNK1, stronger effect = lower value 1.06 | S. cerevisiae deletion strains, locus YKL203C, strain TOR2, stronger effect = lower value 1.04 | [14] 0.979 | S. cerevisiae deletion strains, locus YLR113W, strain HOG1, stronger effect = lower value 1.11 | [18] 0.97 | [20] 0.936 | S. cerevisiae deletion strains, locus YNL183C, strain NPR1, stronger effect = lower value 1.04 | S. cerevisiae deletion strains, locus YNL207W, strain RIO2, stronger effect = lower value 1.02 | [22] 0.998 | S. cerevisiae deletion strains, locus YOR119C, strain RIO1, stronger effect = lower value 1 | S. cerevisiae deletion strains, locus YOR231W, strain MKK1, stronger effect = lower value 0.944

CCC(=O)Oc1ccc(NC(=S)NCCCO)cc1
inactive: [1] 1 | [2] 1 | [3] 0.998 | [4] 0.992 | [5] 1 | [6] 1.01 | [7] 1 | [28] 1 | [8] 1.05 | [9] 0.999 | [10] 1 | [11] 1 | [12] 1.01 | [13] 0.996 | [14] 1 | [15] 1.04 | [16] 1 | [17] 1.04 | [18] 1 | [19] 1.01 | [29] 1.04 | [20] 1.01 | [21] 1.01 | [22] 1.01 | [23] 1.02 | S. cerevisiae deletion strains, locus YOL006C, strain TOP1, stronger effect = lower value 1.01 | [24] 1.01 | [25] 1.04 | [26] 1.22 | [27] 0.993
